# Where “and” joins values, the source holds several entries; their conditions need not be identical. Equal entries are not always repeated. Records with an inconclusive call do not appear. A call without a number means that no potency is given here. More than one record can exist for a structure, and the calls need not agree. Calls of active or inactive are those of the source. Unless noted, calls come from the whole dose curve; as a rule, active = well fitted curve in the direction sought with a large enough effect; inconclusive = small, poorly fitted or top-dose-only effect, or another doubt; inactive = no such curve, though single readings can be large; an effect the other way counts as inactive or inconclusive.
# Columns and labels:
# [1] = P-glycoprotein substrates identified in KB-3-1 adenocarcinoma cell line, qHTS therapeutic library screen (AID 1346986); note: nearly all actives have a fitted effect of over 60% in size;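 note: potency is the fitted concentration of half-maximal effect; potency is for cytotoxicity meaning loss of cell viability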
# Procedure, shortened: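 KB-3-1 parental and colchicine-selected P-gp-overexpressing KB-8-5-11 cells (colchicine omitted during assay), 500 cells/well, dosed in dose-response for 72 h at 37 °C; CellTiter-Glo luminescence. Cytotoxic: curve class -1.1 to -2.4, max response >50%, AC50 < 10 uM.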
# [2] = P-glycoprotein substrates identified in KB-8-5-11 adenocarcinoma cell line, qHTS therapeutic library screen (AID 1346987); note: nearly all actives have a fitted effect of over 65% in size; note: potency is the fitted concentration of half-maximal effect
# Procedure, shortened: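 Steps: plate 500 KB-8-5-11 cells/well in DMEM + 10% FCS (colchicine removed); pin compounds in dose-response; incubate 72 h, 37 degree C, 5% CO2; add CellTiter-Glo, 5 min; read luminescence.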
# [3] = Primary qHTS for inhibitors of nuclear receptor binding SET domain protein 2 (NSD2) in an isogenic RCH-ACV NSD2 p.E1099K mutant (9B) (AID 1645876); note: nearly all actives have a fitted effect of over 70% in size; note: potency is the fitted concentration of half-maximal effect
# [4] = Primary qHTS for inhibitors of nuclear receptor binding SET domain protein 2 (NSD2) in an RCH-ACV wild type WT cells (2C) (AID 1645877); note: nearly all actives have a fitted effect of over 70% in size; note: potency is the fitted concentration of half-maximal effect
# [5] = target: Calcium and integrin-binding protein 1 (Homo sapiens) (UniProt Q99828); test: Primary qHTS for Identification of Calcium Integrin Binding Protein 1 (CIB1) Competitor (AID 1508620);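 note: GST tagged CIB1 binding a fluorescein labelled alphaIIb integrin peptide tracer; top concentration of the series differs between compounds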
# Procedure, shortened: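 Fluorescence polarization competition: GST-tagged CIB1 (1 uM final) preincubated with compound 15 min at room temperature, then FITC-labelled alphaIIb peptide (100 nM final) added. After 15 min at room temperature, polarization read at Ex 480/Em 540.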
# [6] = target: Catechol O-methyltransferase (Homo sapiens) (UniProt P21964); test: Confirmatory Screen for Target Class Profiling of Small Molecule Inhibitors of Methyltransferases (AID 1745852); details: MTase-Glo luminescence, SAH detection, recombinant enzyme; measured here: COMT max response; stronger effect = lower value
# [7] = target: Guanidinoacetate N-methyltransferase (Homo sapiens) (UniProt Q14353); test: as above; details: activity change, negative = inhibition: at 57.3 µM (top of the series) unless noted
# [8] = target: Nicotinamide N-methyltransferase (Homo sapiens) (UniProt P40261); test: as above; details: MTase-Glo luminescence, SAH detection, recombinant enzyme; measured here: NNMT max response; stronger effect = lower value
# [9] = target: Phenylethanolamine N-methyltransferase (Homo sapiens) (UniProt P11086); test: as above; details: MTase-Glo luminescence, SAH detection, recombinant enzyme; measured here: PNMT max response; stronger effect = lower value
# [10] = target: Glutathione peroxidase 1 (Homo sapiens) (UniProt P07203); test: Primary qHTS Assay for Inhibitors of Recombinant Selenoprotein Glutathione Peroxidase 1 (GPX1) (AID 1845191); note: nearly all actives have a fitted effect of over 65% in size
# Procedure, shortened: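 GR-coupled assay: compounds preincubated 30 min at room temperature with GPX1, then reaction started with CHP; final 10 nM GPX1, 1 mM GSH, 0.5 mM CHP, 0.5 mM NADPH, 100 nM GR, 0.01% BSA, pH 7.5 Tris buffer. NADPH fluorescence (340/450 nm) read at 0 and 15 min.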
# [11] = qHTS to identify inhibitors of the type 1 interferon - major histocompatibility complex class I in skeletal muscle: primary screen against the NCATS Mechanism Interrogation Plate v5.0 (MIPE) Libary (AID 1347411); note: nearly all actives have a fitted effect of over 65% in size; note: potency is the fitted concentration of half-maximal effect
# Procedure, shortened: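 Luminescence from HiBiT-tagged endogenous HLA-B*08:01 served as the MHC class I read-out. CRISPR-engineered C25cl48 human myoblasts received 4.0 ng/ml IFN-beta plus compound for 24 hrs, with an 11-point, 1:3 series topping at 46 uM final.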
# [12] = target: Phospholipid hydroperoxide glutathione peroxidase GPX4 (Homo sapiens) (UniProt P36969); test: Primary qHTS Assay for Inhibitors of Recombinant Selenoprotein Glutathione Peroxidase 4 (GPX4) (AID 1845192); details: outcome: dose series up to 50 µM unless noted; note: nearly all actives have a fitted effect of over 65% in size
# Procedure, shortened: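 GR-coupled assay: recombinant GPX4 preincubated 30 min with compound at room temperature; final 200 nM GPX4, 1 mM GSH, 0.5 mM cumene hydroperoxide, 0.5 mM NADPH, 100 nM GR, 0.01% BSA, pH 7.5 Tris. NADPH fluorescence (340/450 nm) read at 0 and 15 min.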
# [13] = qHTS drug screen for cell cycle checkpoint inhibitors in PARPi-resistant BRCA-mutant ovarian cancer cell lines. (AID 1963452; calls by dose curve; note: potency is the fitted concentration of half-maximal effect); details: PEO1/OlaR viability, CellTiter-Glo luminescence, 96 h; for Z-AUC: stronger effect = lower value
# Procedure, shortened: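 PEO1, PEO4 and PEO1/OlaR ovarian cancer cells, 600 per well, exposed 96 h at 37C to a dilution series. Viability read by CellTiter-Glo luminescence, normalized to DMSO and empty wells; activity summarized as Z-AUC.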
# [14] = qHTS assay to identify inhibitors of the type 1 interferon - major histocompatibility complex class I in skeletal muscle: Counter screen cell viability and HiBit confirmation (AID 1347412); details: iHSKM muscle cells + IFN-b, HiBiT or CellTiter-Glo, 24 h; HiBiT; at 45.9 µM (top of the series); note: nearly all actives have a fitted effect of over 60% in size
# Procedure, shortened: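 Luminescence read-out: Nano-Glo HiBiT lytic signal from C-terminally HiBiT-tagged HLA-B in CRISPR-edited human myoblasts, plus CellTiter Glo ATP as viability counter screen. IFN-beta 4.0 ng/ml; 24 hrs treatment at 37 C, 5% CO2.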
# [15] = target: Cytochrome P450 2D6 (Homo sapiens) (UniProt P10635); test: Cytochrome P450 family 2 subfamily D member 6 (CYP2D6) small molecule antagonists: luciferase biochemical (cell-free) qHTS assay (AID 1645840; active = well fitted curve in the direction sought with a large enough effect in the repeat runs; an effect the other way counts as inactive or inconclusive; note: nearly all actives have a fitted effect of over 55% in size)
# Procedure, shortened: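 P450-Glo luminescent screen: recombinant CYP2D6 enzyme–proluciferin substrate mix preincubated with compound 10 min at room temperature, then NADPH regeneration added for 1 h at room temperature. Detection reagent added for 20 min; luciferin light read as relative luminescence units.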
# [16] = target: Cytochrome P450 2C9 (Homo sapiens) (UniProt P11712); test: Cytochrome P450 family 2 subfamily C member 9 (CYP2C9) small molecule antagonists: luciferase biochemical (cell-free) qHTS assay (AID 1645842; active = well fitted curve in the direction sought with a large enough effect in the repeat runs; an effect the other way counts as inactive or inconclusive; note: potency is the fitted concentration of half-maximal effect; nearly all actives have a fitted effect of over 55% in size)
# Procedure, shortened: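 Luminescence, after 20 min with luciferin detection reagent, reflected CYP2C9 turnover during a 1 h NADPH-driven reaction at 37C. Enzyme-substrate mix contained 0.4% bovine serum albumin and was preincubated with compound 10 min at room temperature.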
# [17] = measured here: PEO1 parental Z-AUC
# Sequence of Glutathione peroxidase 1 (Homo sapiens) (P07203 whole entry, looked up): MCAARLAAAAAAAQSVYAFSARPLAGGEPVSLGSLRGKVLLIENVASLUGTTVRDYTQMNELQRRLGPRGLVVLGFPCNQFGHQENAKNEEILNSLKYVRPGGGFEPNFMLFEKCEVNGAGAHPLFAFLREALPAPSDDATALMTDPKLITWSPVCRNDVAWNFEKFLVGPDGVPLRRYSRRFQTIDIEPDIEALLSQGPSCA
# Sequence of Calcium and integrin-binding protein 1 (Homo sapiens) (Q99828 whole entry, looked up): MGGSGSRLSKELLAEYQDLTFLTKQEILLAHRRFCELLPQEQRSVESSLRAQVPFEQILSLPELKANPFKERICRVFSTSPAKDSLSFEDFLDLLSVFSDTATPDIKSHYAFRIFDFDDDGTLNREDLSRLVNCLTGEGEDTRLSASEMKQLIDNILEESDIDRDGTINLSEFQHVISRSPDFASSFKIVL
# Sequence of Phospholipid hydroperoxide glutathione peroxidase GPX4 (Homo sapiens) (P36969 whole entry, looked up): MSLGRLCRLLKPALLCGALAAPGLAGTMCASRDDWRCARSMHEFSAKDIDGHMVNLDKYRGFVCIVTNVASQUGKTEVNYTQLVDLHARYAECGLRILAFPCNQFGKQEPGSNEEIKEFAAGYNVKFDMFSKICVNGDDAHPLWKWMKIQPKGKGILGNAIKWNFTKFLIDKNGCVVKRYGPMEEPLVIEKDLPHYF
# Sequence of Catechol O-methyltransferase (Homo sapiens) (P21964 whole entry, looked up): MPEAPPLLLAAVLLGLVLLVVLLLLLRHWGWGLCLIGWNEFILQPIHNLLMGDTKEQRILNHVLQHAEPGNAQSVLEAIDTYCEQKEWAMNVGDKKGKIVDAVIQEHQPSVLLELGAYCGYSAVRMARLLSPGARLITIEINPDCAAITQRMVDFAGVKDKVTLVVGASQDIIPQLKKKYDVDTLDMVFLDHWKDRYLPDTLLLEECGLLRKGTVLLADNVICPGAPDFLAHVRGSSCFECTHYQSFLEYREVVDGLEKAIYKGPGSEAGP
# Sequence of Cytochrome P450 2C9 (Homo sapiens) (P11712 whole entry, looked up): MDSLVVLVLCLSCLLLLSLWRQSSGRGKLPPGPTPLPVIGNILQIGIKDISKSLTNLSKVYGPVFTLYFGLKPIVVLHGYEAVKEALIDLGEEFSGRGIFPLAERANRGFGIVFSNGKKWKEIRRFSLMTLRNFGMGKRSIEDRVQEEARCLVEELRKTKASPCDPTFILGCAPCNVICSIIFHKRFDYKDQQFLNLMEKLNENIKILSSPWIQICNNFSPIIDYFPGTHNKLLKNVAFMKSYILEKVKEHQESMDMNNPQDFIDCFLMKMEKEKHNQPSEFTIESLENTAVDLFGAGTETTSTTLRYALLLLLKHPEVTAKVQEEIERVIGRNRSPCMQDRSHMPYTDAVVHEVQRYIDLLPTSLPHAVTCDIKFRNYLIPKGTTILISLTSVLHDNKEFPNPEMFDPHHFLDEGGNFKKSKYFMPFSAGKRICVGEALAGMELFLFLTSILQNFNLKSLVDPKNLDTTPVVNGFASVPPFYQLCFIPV
# Sequence of Phenylethanolamine N-methyltransferase (Homo sapiens) (P11086 whole entry, looked up): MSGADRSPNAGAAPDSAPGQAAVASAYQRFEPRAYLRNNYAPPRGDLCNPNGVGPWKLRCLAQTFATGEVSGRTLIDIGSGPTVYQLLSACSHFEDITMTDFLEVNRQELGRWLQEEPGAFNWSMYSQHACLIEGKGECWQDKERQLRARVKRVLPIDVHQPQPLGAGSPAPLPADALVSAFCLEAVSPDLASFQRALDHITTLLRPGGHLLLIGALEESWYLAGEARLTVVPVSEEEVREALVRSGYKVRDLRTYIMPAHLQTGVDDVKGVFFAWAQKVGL
# Sequence of Nicotinamide N-methyltransferase (Homo sapiens) (P40261 whole entry, looked up): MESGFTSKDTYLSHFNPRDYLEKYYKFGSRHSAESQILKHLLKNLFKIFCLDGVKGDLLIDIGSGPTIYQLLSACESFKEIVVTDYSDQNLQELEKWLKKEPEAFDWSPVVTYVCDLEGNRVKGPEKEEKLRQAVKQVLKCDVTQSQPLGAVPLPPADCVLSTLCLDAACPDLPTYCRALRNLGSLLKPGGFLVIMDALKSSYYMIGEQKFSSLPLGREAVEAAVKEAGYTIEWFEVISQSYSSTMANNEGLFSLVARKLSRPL
# Sequence of Cytochrome P450 2D6 (Homo sapiens) (P10635 whole entry, looked up): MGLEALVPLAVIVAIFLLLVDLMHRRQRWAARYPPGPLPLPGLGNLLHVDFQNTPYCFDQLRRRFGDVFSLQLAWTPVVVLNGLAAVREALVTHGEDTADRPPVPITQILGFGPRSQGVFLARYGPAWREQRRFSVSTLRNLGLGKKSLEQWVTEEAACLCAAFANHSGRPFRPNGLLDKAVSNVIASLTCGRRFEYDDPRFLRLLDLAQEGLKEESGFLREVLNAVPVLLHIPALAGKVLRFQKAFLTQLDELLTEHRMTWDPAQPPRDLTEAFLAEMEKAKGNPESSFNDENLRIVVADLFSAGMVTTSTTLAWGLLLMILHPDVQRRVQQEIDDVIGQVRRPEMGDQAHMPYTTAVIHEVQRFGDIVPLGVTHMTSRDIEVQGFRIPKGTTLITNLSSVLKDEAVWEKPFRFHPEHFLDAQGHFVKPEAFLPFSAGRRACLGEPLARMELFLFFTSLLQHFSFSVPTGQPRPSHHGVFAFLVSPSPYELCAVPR
smiles,measurement,setting,value
CN(C)CC1CCn2cc(c3ccccc32)C2=C(C(=O)NC2=O)c2cn(c3ccccc23)CCO1 (stereo unspecified),Potency,[1],inactive
same,Potency,[2],inactive
same,Potency,[3],13 µM (active)
same,Potency,[4],16400 nM (active)
C[C@]1(C(=O)Nc2ccc(F)nc2)CCCN1c1nc(Nc2cc(C3CC3)[nH]n2)c2cccn2n1,Potency,[1],2060 nM (active)
same,Potency,[2],2910 nM (active)
same,Potency,[3],1.84 µM (active)
same,Potency,[4],920 nM (active)
NC(=O)c1ncn(C2O[C@H](CO)[C@@H](O)[C@H]2O)c1N (stereo partly specified),Potency,[1],inactive
same,Potency,[2],inactive
same,Potency,[3],inactive
same,Potency,[4],inactive
CN1CCCN(C(=O)c2cccc(-c3ccc(/C=C4\C(=O)Nc5ccc(Cl)cc54)o3)c2)CC1,Potency,[1],8200 nM (active)
same,Potency,[2],9200 nM (active)
same,Potency,[3],0.231 µM (active)
same,Potency,[4],231 nM (active)
CC(C)n1cc(-c2ccc(Oc3ccccc3)cc2)c2c(N)ncnc21,Potency,[1],14600 nM (active)
same,Potency,[2],9200 nM (active)
same,outcome,[5],inactive
same,Potency,[3],1.64 µM (active)
same,Potency,[4],2060 nM (active)
same,activity,[6],-15%
same,"activity change, negative = inhibition",[7],-8.59%
same,activity,[8],-34.7%
same,activity,[9],-60.7%
same,Potency,[10],inactive
Cc1cc(Nc2nc(NC(C)c3ccc(F)cc3)c(C#N)cc2F)n[nH]1 (stereo unspecified),Potency,[1],164 nM (active)
same,Potency,[2],731 nM (active)
same,Potency,[3],0.92 µM (active)
same,Potency,[4],731 nM (active)
O=C1CCc2cc(S(=O)(=O)Nc3ccc(F)c(Cl)c3)c(F)cc2N1,Potency,[1],inactive
same,Potency,[2],inactive
same,outcome,[5],inactive
same,Potency,[3],inactive
same,Potency,[4],inactive
same,Potency,[10],inactive
Clc1ccc2ncc(-c3cccc(NC4CCNCC4)n3)n2c1,Potency,[1],3660 nM (active)
same,Potency,[2],16400 nM (active)
same,outcome,[5],inactive
same,Potency,[3],0.366 µM (active)
same,Potency,[4],259 nM (active)
same,Potency,[10],inactive
O=C1CCCC2=C1C(c1ccccc1Br)N=C(Nc1nc3ccccc3o1)N2 (stereo unspecified),Potency,[1],inactive
same,Potency,[2],inactive
same,outcome,[5],inactive
same,Potency,[3],inactive
same,Potency,[4],inactive
same,Potency,[10],inactive
C[C@@H]1N=C(N)NC(N(C)C)=N1,Potency,[1],inactive
same,Potency,[2],inactive
same,Potency,[11],inactive
same,Potency,[3],inactive
same,Potency,[4],inactive
same,Potency,[10],inactive
same,Potency,[12],inactive
same,Z-AUC,[13],1.33 (inactive)
same,Z-AUC,[13]; [17],1.06
same,Z-AUC,[13]; measured here: PEO4 Z-AUC,1.03
CNS(=O)(=O)c1ccc2c(c1)/C(=C/c1[nH]c3c(c1CCCN1CCN(C)CC1)CCCC3)C(=O)N2,Potency,[1],inactive
same,Potency,[2],inactive
same,Potency,[11],20800 nM (active)
same,Potency,[3],inactive
same,Potency,[4],16600 nM (active)
same,Potency,[10],inactive
same,Potency,[12],inactive
same,Z-AUC,[13],0.43 (inactive)
same,Z-AUC,[13]; [17],0.259
same,Z-AUC,[13]; measured here: PEO4 Z-AUC,-0.147
O=C(Nc1cc(Oc2cc(F)c(NC(=O)C3(C(=O)Nc4ccc(F)cc4)CC3)cc2F)ccn1)C1CC1,Potency,[1],5170 nM (active)
same,Potency,[2],4610 nM (active)
same,Potency,[11],18600 nM (active)
same,Potency,[3],2.59 µM (active) and inactive
same,Potency,[4],2.59 µM (active) and inactive
same,Potency,[10],inactive
same,Potency,[12],inactive
same,Z-AUC,[13],-0.419 (inactive)
same,Z-AUC,[13]; [17],0.97
same,Z-AUC,[13]; measured here: PEO4 Z-AUC,-0.43
Cc1cc(N2CCOCC2)cc2[nH]c(-c3c(NCC(O)c4cccc(Cl)c4)cc[nH]c3=O)nc12 (stereo unspecified),Potency,[1],2060 nM (active)
same,Potency,[2],5800 nM (active)
same,Potency,[3],1.64 µM (active)
same,Potency,[4],1460 nM (active)
Cc1ccc(NS(=O)(=O)c2cc3c(cc2NCCO)NC(=O)CC3)cc1C,Potency,[1],inactive
same,Potency,[2],inactive
same,outcome,[5],inactive
same,Potency,[3],inactive
same,Potency,[10],inactive
C[C@@]1(F)[C@H](O)[C@@H](CO)O[C@H]1n1ccc(N)nc1=O,Potency,[1],inactive
same,Potency,[2],inactive
same,Potency,[3],inactive
same,Potency,[4],inactive
N#Cc1ccc(-c2c(-c3ncn[nH]3)sc(N3CCOCC3)c2C#N)c(F)c1,Potency,[1],2060 nM (active)
same,Potency,[2],5800 nM (active)
same,Potency,[3],1.03 µM (active) and 934 nM (active)
same,Potency,[4],651 nM (active) and 1.18 µM (active)
same,Potency,[10],inactive
same,Z-AUC,[13],-1.04 (inactive)
same,Z-AUC,[13]; [17],-1.47
same,Z-AUC,[13]; measured here: PEO4 Z-AUC,-1.34
same,"activity change, negative = inhibition",[14],-34.7% (inactive)
O=C(NOCCO)c1cc(CN2OCCCC2=O)c(F)c(F)c1Nc1ccc(I)cc1F,Potency,[1],inactive
same,Potency,[2],inactive
same,Potency,[11],inactive
same,Potency,[3],inactive
same,Potency,[10],inactive
same,Z-AUC,[13],-1.18 (inactive)
same,Z-AUC,[13]; [17],-0.961
same,Z-AUC,[13]; measured here: PEO4 Z-AUC,-1.01
CC1CN(CC(=O)Nc2ccc3c(c2)Cc2cccc(-c4cc(=O)cc(N5CCOCC5)o4)c2S3)CC(C)O1 (stereo unspecified),Potency,[1],inactive
same,Potency,[2],inactive
same,Potency,[15],inactive
same,Potency,[16],2680 nM (active)
O=C1CCCC2=C1C(c1ccncc1Br)N=C(Nc1nc3ccccc3o1)N2 (stereo unspecified),Potency,[1],inactive
same,Potency,[2],inactive
same,outcome,[5],inactive
same,Potency,[10],inactive
CN1CCN(Cc2ccc(Nc3ncc(Cl)c(Nc4ccccc4S(=O)(=O)N(C)C)n3)cc2)CC1,Potency,[1],59.6 nM (active)
same,Potency,[2],66.8 nM (active)
same,Potency,[11],151 nM (active)
same,Potency,[3],0.0241 µM (active)
same,Potency,[4],15.2 nM (active)
same,outcome,[10],inactive [at 9.52 µM]
same,Potency,[13],79.6 nM (active)
same,Z-AUC,[13]; [17],-1.68
same,Z-AUC,[13]; measured here: PEO4 Z-AUC,-1.52
OCCn1cc(-c2ccc3c(c2)CC/C3=N\O)c(-c2ccncc2)n1,Potency,[1],inactive
same,Potency,[2],inactive
same,Potency,[11],inactive
same,Potency,[10],inactive
same,Potency,[12],inactive
same,Z-AUC,[13],2.52 (inactive)
same,Z-AUC,[13]; [17],1.44
same,Z-AUC,[13]; measured here: PEO4 Z-AUC,1.33
C#Cc1cccc(Nc2ncnc3cc4c(cc23)OCCOCCOCCO4)c1,Potency,[1],inactive
same,Potency,[2],inactive
same,Potency,[11],inactive
same,Potency,[4],inactive
same,Potency,[10],inactive
same,Potency,[12],inactive
same,Z-AUC,[13],0.644 (inactive)
same,Z-AUC,[13]; [17],0.664
same,Z-AUC,[13]; measured here: PEO4 Z-AUC,0.297
CC(N)C1CCC(C(=O)Nc2ccncc2)CC1 (stereo unspecified),Potency,[1],inactive
same,Potency,[2],inactive
same,Potency,[3],inactive
same,Potency,[4],inactive
